Test results from PubChem BioAssay AID1650 (Southern Research Specialized Biocontainment Screening …, 2009).
Measured potencies and affinities stand elsewhere. Values without a mark were called inactive. The rule behind the calls is not given here.

Assay: host cell cytotoxicity of antiviral hits, dose response, cytotoxicity control for West Nile virus antiviral project, secondary assay (AID 1650)
Details: Mammalian host cell viability, cytotoxicity counter-screen; series mostly up to 10 µM; viability: at the top concentration

**Q.** Which “viability” value does the source give for `O=C(Nc1ccc2nc3n(c(=O)c2c1)CCCC3)c1cc([N+](=O)[O-])ccc1F` here?
**A.** 78.6% [at 20 µM]

**Q.** With `CCOC(=O)c1cn(CC(=O)Nc2ccc(C(C)C)cc2)nn1` as the compound, how does the “viability” value read?
**A.** 88.6%

**Q.** For `CCN(CC)CCCNc1nc(-c2ccccc2)nc2ccccc12`, which “viability” value is on record?
**A.** 81.9%

**Q.** For `C=CCn1cc(C(=O)NCCOC)c(=O)c2cc(S(=O)(=O)N(CC)CC)ccc21`, which “viability” value is on record?
**A.** 84.9%

**Q.** Which “viability” value does the source give for `Cc1ccc(-n2ncc(C(=O)Nc3ccc(Cl)cc3)c2C2CCNCC2)cc1C` here?
**A.** 82.5% [at 20 µM]

**Q.** With `C=CCN=C1CC(C)(C)CC(=O)/C1=C(/O)CCC(=O)OC` as the compound, how does the “viability” value read?
**A.** 87.2%

**Q.** Which “viability” value does the source give for `COc1ccc(NC(=O)CSc2nc3c(sc4ccccc43)c(=O)n2CCCN2CCCC2)cc1` here?
**A.** 75.6%

**Q.** For `CCOc1ccc(NC(=NCc2ccc3c(c2)OCO3)SC2CC(=O)N(c3ccc(OCC)cc3)C2=O)cc1` (stereo not drawn), which “viability” value is on record?
**A.** 79.3% [at 20 µM]

**Q.** For `CCOc1ccc(NC(=O)c2c(NC(=O)CN3CCN(C)CC3)sc3c2CCC3)cc1`, which “viability” value is on record?
**A.** 77%

**Q.** Which “viability” value does the source give for `Cc1ccc(Cl)cc1N1CCN(CC(=O)Nc2ccc(CN3CCCCC3)cc2)CC1` here?
**A.** 91% [at 20 µM]

**Q.** Which “viability” value does the source give for `CN(C)CCNc1oc(COc2ccc(-c3ccccc3)cc2)nc1C#N` here?
**A.** 84.9%

**Q.** For `Cc1cc(F)ccc1N1CCC(N2CCN(C(C)C)C(CCO)C2)CC1` (stereo not drawn), which “viability” value is on record?
**A.** 89.4% [at 20 µM]

**Q.** For `COC(=O)c1c(NC(=O)CCS(=O)(=O)c2ccccc2)sc2c1CCN(C)C2`, which “viability” value is on record?
**A.** 73.3% [at 20 µM]

**Q.** With `CCN(CC)S(=O)(=O)c1ccc(OC)c(NC(=O)c2cccc([N+](=O)[O-])c2C)c1` as the compound, how does the “viability” value read?
**A.** 83% [at 20 µM]

**Q.** For `CCOc1ccc(NC(=O)Cn2c(=O)n(CCCC(=O)NC3CCN(Cc4ccccc4)CC3)c(=O)c3ccccc32)cc1`, which “viability” value is on record?
**A.** 86.5%

**Q.** Which “viability” value does the source give for `CCCCCCOC(=O)C(C#N)c1nc2ccccc2nc1N1CCN(C)CC1` (stereo not drawn) here?
**A.** 76.1%

**Q.** Which “viability” value does the source give for `CCCCN(CC)CCCNC(=S)Nc1ccc2nc(N3CCN(CC)CC3)cc(C)c2c1` here?
**A.** 80%

**Q.** Which “viability” value does the source give for `CCN1CCN(CCNC(=O)c2ccc(/C=C3\Sc4ccccc4N(Cc4ccccc4F)C3=O)cc2)CC1` here?
**A.** 88.9%

**Q.** With `CCCCOc1ccc(C(=O)N/N=C/c2ccc(OCCN3CCCCC3)c(OC)c2)cc1` as the compound, how does the “viability” value read?
**A.** 95.5% [at 20 µM]

**Q.** For `CC(=O)N[C@@H](C)C(=O)N1CCC(n2nccc2NC(=O)CCCc2ccccc2)CC1`, which “viability” value is on record?
**A.** 91.7%

**Q.** With `COc1cc(C(=O)/C=C/c2cccnc2)ccc1O` as the compound, how does the “viability” value read?
**A.** 73.2%

**Q.** With `Cc1cccc2c1NC(=O)/C2=C\C(=O)c1cccs1` as the compound, how does the “viability” value read?
**A.** 82.2%

**Q.** For `O=c1[nH]c2ccc(Cl)cc2c(-c2ccccc2)c1N1CCN(CCO)CC1`, which “viability” value is on record?
**A.** 79% [at 20 µM]
